Records with an inconclusive call do not appear. Active and inactive are the calls of the source. Calls come from the whole dose curve; as a rule, active = well fitted curve in the direction sought with a large enough effect; inconclusive = small, poorly fitted or top-dose-only effect, or effect the other way, or another doubt; inactive = no such curve, though single readings can be large or run the other way.
target: Alpha-galactosidase A (Homo sapiens) (UniProt P06280); assay: Confirmation of Inhibitors of Human alpha-Galactosidase Using Spleen Homogenate; conditions: alpha-galactosidase enzyme activity; series mostly up to 56.2 µM
Method in brief: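 Human spleen homogenate (1 ug) with 1 mM 4-methylumbelliferyl-alpha-D-galactopyranoside in citrate-phosphate pH 5.0, 0.01% Tween-20, 37C 40 min; compounds 0.5 nM–58 uM final. Stopped at pH 10, fluorescence Ex 365/Em 440; AC50 from Hill fits.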

Alpha-galactosidase A (Homo sapiens), sequence (P06280 32-429 limits assumed): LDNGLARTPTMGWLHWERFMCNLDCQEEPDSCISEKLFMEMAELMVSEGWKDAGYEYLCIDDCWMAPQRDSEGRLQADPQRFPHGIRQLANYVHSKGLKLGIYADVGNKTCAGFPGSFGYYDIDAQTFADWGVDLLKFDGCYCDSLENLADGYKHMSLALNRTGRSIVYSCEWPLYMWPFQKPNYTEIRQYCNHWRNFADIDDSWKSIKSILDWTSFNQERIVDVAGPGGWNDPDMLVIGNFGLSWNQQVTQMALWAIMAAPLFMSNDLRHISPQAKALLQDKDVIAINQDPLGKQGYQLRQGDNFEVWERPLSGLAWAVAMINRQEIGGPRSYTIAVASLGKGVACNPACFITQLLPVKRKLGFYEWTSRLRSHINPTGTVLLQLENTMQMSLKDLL

outcome, inactive:
CN(C(=O)N1CCN(S(=O)(=O)c2ccccc2)CC1)c1ccccc1, Cc1ccc(-c2cc(C(=O)N3CCN(S(=O)(=O)c4ccc(Br)s4)CC3)[nH]n2)c(C)c1, CCCC1(C)Nc2ccccc2-c2nc3ccccc3n21 (configuration not stated), Cc1ccc(S(=O)(=O)N(C)C)cc1NC(=O)COC(=O)Cc1ccc(Br)cc1, O=S(=O)(c1ccccc1F)N1CCOCC1, COC(=O)c1ccc(S(=O)(=O)N2CCOCC2)cc1, Cc1ccc(S(=O)(=O)NC(=O)NN2CCCCCC2)cc1, N#Cc1c(N2CCN(c3ccc(F)cc3)CC2)nc(N)c2c(N)nc3c(c12)CC(=O)N3C1CC1, CCc1sc(-c2cc3ccc(O)cc3oc2=O)nc1-c1cc(C)ccc1C, O=C(Cn1c(=O)[nH]n(-c2ccccc2)c1=O)N1CCCc2ccccc21, COc1ccc(/C=c2\s/c(=C/C(=O)c3ccc(C)cc3)[nH]c2=O)cc1OC, Cc1sc(-c2cc3c(ccc4ccccc43)oc2=O)nc1-c1ccccc1, CC/C(=C(\c1ccccc1)c1ccc(OCCN(C)C)cc1)c1ccccc1, O=c1oc2ccccc2cc1-c1nc2c(s1)CCc1ccccc1-2, CCc1cc(-c2n[nH]c(C)c2-c2nc3ccccc3n2C)c(O)c(CN2CCN(C)CC2)c1O, O=C1CCCC/C1=C\Nc1ccc(O)cc1, CCOC(=O)Nc1ccc2c(c1)N(C(=O)CN(CC)CC)c1ccccc1CC2, CCOc1c(Br)cc(CNc2ccc(N3CCN(C(C)=O)CC3)cc2)cc1OC, N#C/C(=C\c1cc(O)c(O)c(O)c1)C(N)=O, CCOC(=O)CCc1cccc2c1CCC2=O, Cc1c(Nc2c3ccccc3nc3ccccc23)c(=O)n(-c2ccccc2)n1C, COc1ccc(/C=C(/NC(=O)c2ccccc2)C(=O)NC(Cc2c[nH]c3ccccc23)C(=O)O)cc1 (configuration not stated), O=S(=O)(c1cccc(Cl)c1)N1CCOCC1, Cn1c(=O)c2c(nc(NCc3ccc4c(c3)OCO4)n2Cc2ccc(F)cc2)n(C)c1=O, CCc1sc(-c2cc3ccc(O)cc3oc2=O)nc1-c1ccccc1, O=C(Nc1ccc(OCC(=O)N2CCN(S(=O)(=O)c3ccccc3)CC2)cc1)c1ccco1, CC(C)Cn1c(SCC(=O)N2CCN(S(=O)(=O)c3ccccc3)CC2)nc2ccccc21, O=C(O)c1cc(NCc2c(F)cccc2Cl)ccc1N1CCOCC1, Nc1ccccc1S(=O)(=O)N1CCOCC1, CC(C)C[C@H](NC(=O)c1nc[nH]c1C(=O)NCC(=O)OCc1ccccc1)C(=O)OC(C)(C)C, O=C(Nc1nc2c(s1)CN(Cc1ccccc1)CC2)C1CCCC1, CCOC(=O)c1c(-c2ccc(-c3ccccc3)cc2)csc1NC(=O)CCN1CCOCC1, Cc1ccc(-c2nc(-c3cc4ccccc4oc3=O)sc2C)cc1, COc1cc(CNc2ccc(N3CCCC3)cc2)ccc1OCc1ccccc1F, COC(=O)CSc1ccc(C#N)c(SCC(=O)OC)c1, C[C@H](NC(=O)/C(C#N)=C/c1ccc(O)c(O)c1)c1ccccc1, N#Cc1ccc(S(=O)(=O)N2CCOCC2)cc1
